Compound activity (PubChem BioAssay)
Mtb hypoxia inh: PubChem AID 1159583; M. tuberculosis hypoxia-regulated fluorescent reporter, fluorescence; fluorescence inhibition, % (concentration not given with the values); actives 0.1% (n = 300,000); in the data active means fluorescence inhibition mostly above about 23%, no sharp cut-off; inactive means mostly below about 17%
Mtb bLac sens: beta-lactam sensitization of Mtb H37Rv, H37Rv. actives 0.27% (n = 330,000). M. tuberculosis H37Rv growth with meropenem, percent inhibition. inhibition, % at 25 µM; call rule not given here;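 further: growth measured after seven days incubation then overnight dye step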
DUSP3 inh: VHR1 phosphatase inhibitors, primary screen, biochemical, absorbance, uHTS; Dual specificity protein phosphatase 3 (Homo sapiens), P51452; recombinant VHR phosphatase, pNPP absorbance; inhibition, % at 13.3 µM; actives 0.52% (n = 290,000); in the data active means inhibition above about 50%
Target sequence (P51452 whole entry, looked up): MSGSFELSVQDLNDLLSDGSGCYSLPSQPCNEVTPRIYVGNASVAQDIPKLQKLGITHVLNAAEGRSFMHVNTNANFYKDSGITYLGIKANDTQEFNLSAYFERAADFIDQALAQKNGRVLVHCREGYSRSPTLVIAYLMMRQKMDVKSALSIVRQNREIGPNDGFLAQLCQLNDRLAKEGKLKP
FBA Mtb inh: Mtb FBA enzyme inhibitors, primary screen, biochemical, fluorescence, strain H37Rv | purified M. tuberculosis FBA, fluorescence read-out | inhibition, % at 1 µM | actives 2.3% (n = 360,000) | AID 588726, 2011; in the data active means inhibition above about 27%
Target sequence (P9WQA3 whole entry, looked up): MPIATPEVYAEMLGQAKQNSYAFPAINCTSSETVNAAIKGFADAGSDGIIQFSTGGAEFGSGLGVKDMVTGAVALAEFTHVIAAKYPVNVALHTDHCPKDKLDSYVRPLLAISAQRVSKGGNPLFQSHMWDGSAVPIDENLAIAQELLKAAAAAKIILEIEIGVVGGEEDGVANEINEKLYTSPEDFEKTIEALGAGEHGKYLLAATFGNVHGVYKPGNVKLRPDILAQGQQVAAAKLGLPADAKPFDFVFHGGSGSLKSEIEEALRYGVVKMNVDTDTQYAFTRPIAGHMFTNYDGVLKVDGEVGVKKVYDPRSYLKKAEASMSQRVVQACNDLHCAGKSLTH
GDH-TPI counter: GDH-TPI coupling enzyme inhibitors, primary screen, artefact control for M. tuberculosis FBA inhibitor project, biochemical, absorbance, full deck; AID 588335, 2011; GDH-TPI coupled enzyme counterscreen, NADH absorbance; inhibition, % at 4.8 µM; actives 1.2% (n = 360,000); in the data active means inhibition above about 30%
A number is an active result; – = inactive; ? = inconclusive; · = no result given; + = active, no number; ! = not confirmed by another sample. Only some compounds are listed: those with a hit (about 3.6% of all), similar ones and a draw of the others.

SMILES	Mtb hypoxia inh	Mtb bLac sens	DUSP3 inh	FBA Mtb inh	GDH-TPI counter
Nc1c(S(=O)(=O)c2ccccc2)c2nc3ccccc3nc2n1Cc1ccco1	–	–	–	101	46
O=c1cc(-c2cccc(F)c2)oc2ccccc12	–	·	·	–	–
COc1cc(C(=O)NN=Cc2sccc2C)cc(OC)c1OC	–	·	·	·	·
Cc1ccc(-c2nn(-c3ccccc3)cc2C=NO)cc1	–	·	·	·	·
COC(=O)C1=COC(C)C2CN3CC[C@]4(C(=O)Nc5ccccc54)C3CC12 (some centres not stated)	–	·	·	·	·
Cc1cccc(NNC(=O)C(=O)NNc2cccc(C)c2)c1	–	–	–	–	–
Cc1ccc2c(c1)COc1c3ccc(C(=O)NCCO)cc3nn1-2	–	–	–	32	–
CC1CN(S(=O)(=O)c2cccc(C(=O)OCc3cc(=O)oc4cc(O)ccc34)c2)CC(C)O1 (configuration not stated)	–	–	–	–	–
Cc1c(OC(C)C(=O)O)ccc2c3c(c(=O)oc12)CCCC3 (configuration not stated)	–	–	·	173	–
CNC(=O)C1CCN(S(=O)(=O)c2c(C)noc2/C=C/c2cccc(OC)c2)CC1	·	?	–	–	32
CC(=O)Nc1cc2c3c(c1)CCN3C(=O)CC2	–	–	56	–	–
CCc1cc2c(-c3ccccc3)cc(=O)oc2cc1OC(C)C(=O)O (configuration not stated)	–	–	–	–	–
CCOc1ccc(-c2c(C(=O)NN=Cc3ccc(C)cc3)nnn2-c2nonc2N)cc1	–	·	·	·	·
COc1ccc(C=NN=C2SCC(=O)N2c2c(C)n(C)n(-c3ccccc3)c2=O)cc1OC	–	·	·	·	·
CN(C)CCNC(=O)c1cccc2nc3c(ccc4ccccc43)nc12	·	·	·	–	–
O=C(c1ccc(Cl)c(S(=O)(=O)NCc2ccccc2)c1)N1CCN(c2ccccn2)CC1	–	–	54	–	–
COC(=O)c1cnn(-c2ccc(F)cc2F)c1/C=N/NC(N)=S	·	–	–	–	36.0
O=C1CCC(=O)c2oc3ccccc3c2N1	–	–	–	–	31
CCCCc1c(C)nc2cc(-c3ccco3)[nH]n2c1=O	–	–	–	–	–
COc1ccc(/C=C/C(=O)NC(=S)NNC(=O)Cc2cccs2)cc1OC	·	–	–	–	37.6
CC(C)(O)C1Cc2cc(/C=C/C(=O)O)c(O)cc2O1 (configuration not stated)	–	·	–	–	–
CCOc1ccc(NC(=O)C(CC(=O)O)Cc2ccccc2)cc1 (configuration not stated)	–	–	–	–	–
O=C1N/C(=C\c2ccc(O)cc2)C(O)=C1C=NCc1ccccc1	–	–	–	–	37
Cc1ccc(/C=C2\SC(=S)N(c3c(C)n(C)n(-c4ccccc4)c3=O)C2=O)cc1	–	–	–	–	–
COc1ccc(C2C3C(=O)N(C(C)(C)C)C(=O)C3[C@]3(C)C(=O)N(c4ccccc4)C(=O)N23)cc1 (some centres not stated)	–	·	·	·	·
SMILES	Mtb hypoxia inh	Mtb bLac sens	DUSP3 inh	FBA Mtb inh	GDH-TPI counter
Cc1nc2ccccc2c2nc(NC(=O)C(F)(F)F)nn12	–	–	–	–	–
C/C(=N\NC(=O)c1cccc(S(=O)(=O)N2CCOCC2)c1)c1cc2ccccc2o1	·	–	–	–	52
Cn1c(=O)c2c(ncn2CC(=O)N/N=C/C=C/c2ccco2)n(C)c1=O	·	–	–	–	32
O=C(NC1CC2CCCC(C1)N2CC(=O)N1CCCc2ccccc21)C1CCCCC1 (configuration not stated)	–	–	–	191	–
CN(C)S(=O)(=O)c1ccc(C(=O)Nc2nnc(-c3cccs3)o2)cc1	–	–	–	–	–
Cn1c(=O)c2[nH]c(C=Cc3ccc4c(c3)OCO4)nc2n(C)c1=O	·	·	·	–	31
CCC1(OC(=O)CN)C(=O)OCc2c1cc1n(c2=O)Cc2cc3ccccc3nc2-1 (configuration not stated)	–	–	–	+	–
Cc1ccc(S(=O)(=O)N2C(c3ccc(Cl)cc3)CC=C(C(=O)O)C2c2ccccc2F)cc1 (configuration not stated)	–	·	·	·	·
CCOC(=O)C1C2COc3ccccc3C2N2C(=O)N(c3ccc(C(F)(F)F)cc3)C(=O)[C@@]12C (some centres not stated)	–	·	·	·	·
NC(=S)N/N=C/c1cccc(/C=N/NC(N)=S)c1	·	·	–	–	37
O=C(NNC(=O)c1cc2cc3ccccc3nc2s1)c1ccc(F)cc1	·	–	–	–	34
O=C1NC(c2ccccc2)C(C(=O)c2cccs2)C(O)(C(F)(F)F)N1 (configuration not stated)	·	–	–	–	–
COCCn1c(C)cc(/C=C(\C#N)C(=O)OC(C)C(=O)Nc2ccc(NC(C)=O)cc2)c1C (configuration not stated)	–	–	·	–	39
Cc1ccccc1NC(=O)/C(C#N)=C\c1cc(C)n(-c2ccc(C(=O)O)cc2)c1C	–	·	–	–	–
COC(=O)c1cc2c(s1)-c1cc(F)ccc1OC2	–	–	–	62	31
COc1ccc(C2C=CCN(C(=O)c3ccccc3)C(C)C(=O)N2Cc2ccc(F)cc2)cc1 (configuration not stated)	–	·	·	·	·
Cc1cc(/C=C(\C#N)C(=O)O)c(C)n1-c1ccc(Br)cc1	–	–	–	–	32
COc1ccc(-c2oc3ccc(N4CCOCC4)cc3c2C#CC2(O)CCCCC2)cc1	–	–	·	68	–
COc1cc(NC(=O)/C=C/c2ccccc2)c(C(=O)O)cc1OC	–	–	–	–	44
NC(=NS(=O)(=O)c1ccccc1)c1cccc([N+](=O)[O-])c1	–	·	·	·	·
COc1ccc(C2=NN(C(=O)c3cccs3)C(c3ccccc3OC)C2)cc1OC (configuration not stated)	–	–	–	–	34
COc1ccc2[nH]c3nc(SCC(=O)NNC(=O)c4ccc(OC)c(OC)c4)nnc3c2c1	–	–	–	–	41
CC1OC(OC2C(Oc3cc(O)c4c(c3)OC(c3ccc(O)cc3)CC4=O)OC(CO)C(O)C2O)C(O)C(O)C1O (configuration not stated)	85!	·	·	·	·
CCCc1cc(=O)oc2c3c(cc(OCC(=O)N[C@@H](CSC)C(=O)O)c12)OC(C)(C)CC3	–	–	–	+	–
CCc1ccc(/C=N/Nc2ncnc3nc[nH]c23)cc1	·	–	–	–	71
SMILES	Mtb hypoxia inh	Mtb bLac sens	DUSP3 inh	FBA Mtb inh	GDH-TPI counter
CCOC(=O)C(=NNc1ccccc1[N+](=O)[O-])c1csc(Nc2ccccc2)n1	–	·	·	·	·
O=C(NN=Cc1ccc(N(CCCl)CCCl)cc1)c1cc(=O)[nH]c(=O)[nH]1	–	·	·	–	50
COc1ccccc1NC(=O)c1cnc2n(c1=O)CCS2	·	–	–	–	37
O=C(CC1CC=CCCC(Cc2ccc(F)cc2)C(=O)OCC2CCCN2C1=O)NC(CO)Cc1ccccc1 (configuration not stated)	–	·	·	·	·
CCC(C)C(C(=O)N1CCN(C(=O)OC(C)(C)C)CC1)n1cc(CCCCNC(=O)OC(C)(C)C)nn1 (configuration not stated)	–	·	·	·	·
Cc1cc(C=NNC(=O)C(O)(c2ccccc2)c2ccccc2)c(C)n1-c1ccccc1	–	·	·	·	·
COc1ccc(-c2nnc(Nc3nc4c(OC)cccc4s3)o2)cc1	–	?	–	–	63
Cc1ccc(S(=O)(=O)N2C(c3cccc(Cl)c3)CC=C(C(=O)O)C2c2ccccc2)cc1 (configuration not stated)	–	·	·	·	·
C(=NNc1nc(N2CCCCCC2)nc(N2CCCCCC2)n1)c1ccccc1	–	·	·	·	·
COc1ccc(-n2nc3cc(C)c(NC(=O)C(C)C)cc3n2)cc1	–	·	–	·	·
COc1ccc(C2=CC(=O)CC(c3ccc(OC)c(OC)c3)C2)cn1 (configuration not stated)	–	·	·	·	·
Cc1noc(NS(=O)(=O)c2ccc(NC(=O)c3cnc4n(c3=O)CCS4)cc2)c1C	–	–	–	–	34
